Results filed as inconclusive are left out. Entries that show only a call come without a potency. Active and inactive are the calls of the source. Calls come from the whole dose curve; as a rule, active = well fitted inhibition curve with a large enough effect; inconclusive = small, poorly fitted or top-dose-only effect; inactive = flat fitted curve, though single readings scatter.
Biological target: Calcium and integrin-binding protein 1 (Homo sapiens) (UniProt Q99828)
Assay: Primary qHTS for Identification of Calcium Integrin Binding Protein 1 (CIB1) Competitor (AID 1508620);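 note: GST tagged CIB1 binding a fluorescein labelled alphaIIb integrin peptide tracer; top concentration of the series differs between compounds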
Conditions: CIB1-GST / FITC-alphaIIb peptide fluorescence polarization; series mostly up to 114 µM
Procedure, shortened: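 Fluorescence polarization competition: CIB1-GST (1 uM final) preincubated with compound 15 min at room temperature, then FITC-labeled alphaIIb peptide (100 nM final) added for another 15 min. Polarization read at Ex 480/Em 540.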

Sequence of Calcium and integrin-binding protein 1 (Homo sapiens) (Q99828 whole entry, looked up): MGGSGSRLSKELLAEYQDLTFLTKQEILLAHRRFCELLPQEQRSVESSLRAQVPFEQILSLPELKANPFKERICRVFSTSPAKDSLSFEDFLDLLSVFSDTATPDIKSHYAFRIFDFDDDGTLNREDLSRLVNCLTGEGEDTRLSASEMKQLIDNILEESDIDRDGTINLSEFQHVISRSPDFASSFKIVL

SMILES | Potency
Cn1cc2ccc(-c3ccc4ncnc(NCc5cccs5)c4c3)cc2n1 | inactive
Cc1cnccc1-c1nc(Nc2ccc(F)c(F)c2)c2ccccc2n1 | inactive
O=C(Nc1ccc(Cl)c(Cl)c1)Nc1nnc(Br)s1 | inactive
COc1cccc(NC(=S)N2CCN(c3ncc(C(F)(F)F)cc3Cl)CC2)n1 | inactive
Cc1ccc(OCCn2c(CCNC(=O)C3CCOCC3)nc3ccccc32)cc1 | inactive
O=C(Nc1ncc(Cc2ccc(C(F)(F)F)cc2)s1)c1cnc(-c2ccccc2)s1 | inactive
C#CCOc1ccc(-c2nnc3n2N=C(c2ccc(OC)c(OCC(C)=O)c2)CS3)cc1 | inactive
COc1cc(-c2ccc3ncnc(NCC4CCCO4)c3c2)cc(OC)c1OC (stereo not given) | inactive
CCc1ccc(NC(=O)c2[nH]c(C)c(C(C)=O)c2C)cc1S(=O)(=O)Nc1ccc(C#N)cc1 | inactive
O=S(=O)(NCCNS(=O)(=O)c1c(F)cccc1F)c1ccc2c(c1)OCCO2 | inactive
O=[S+]([O-])(c1ccc(N2CCOCC2)nc1)N1CCN([S+](=O)([O-])c2c(F)cccc2F)CC1 | inactive
Cc1ccsc1CN(C)c1ncnc2ccc(-c3oc(-c4ccccc4)nc3C)cc12 | inactive
FC(F)(F)c1cc(-c2ccc(CNc3nc(-c4ccccc4C(F)(F)F)nc4ccccc34)cc2)ccc1Cl | inactive
NC(=O)C1CCN(c2nc(-c3ccc4c(c3)OCCO4)cs2)CC1 | inactive
CCNc1ncnc2ccc(-c3ccc4c(c3)OCO4)cc12 | inactive
O=C1CCCC2=C1C(c1ccncc1Cl)N=C(Nc1nc3ccccc3o1)N2 (stereo not given) | inactive
Cc1ccccc1S(=O)(=O)N1CCc2cc(-c3nc(NC(=O)Cc4ccc5c(c4)OCO5)sc3C)ccc21 | inactive
Cc1ccc(NS(=O)(=O)c2ccc3c(c2)CCN(C(=O)C(F)(F)F)C3)cc1C | inactive
CC(C)N1CCc2c(-c3nc4ccccc4s3)csc2C1 | inactive
O=[S+]([O-])(c1c(F)cccc1F)N1CCN([S+](=O)([O-])c2cccc3nonc23)CC1 | inactive

SMILES | Potency
Cc1cc(C)nc(NC(=S)N2CCN(c3ccc(Cl)cc3S(C)(=O)=O)CC2)c1 | inactive
Cc1cc(C)nc(NC(=S)N2CCN(c3ccc(C(F)(F)F)cn3)CC2)c1 | inactive
CC(C)c1ccccc1-c1nccc(NCc2ccc(-c3cccnc3)cc2)n1 | inactive
Cc1ccccc1C[C@H](C(=O)O)N1C(=O)c2ccc(C(=O)O)cc2C1=O | inactive
Cc1cc(NC(=O)Nc2nnc(C3CCCCC3)s2)ccc1Br | inactive
Cc1cc(NC(=O)Nc2nnc(C3CCCCC3)s2)ccc1F | inactive
c1nc(NCC2CCCOC2)c2cc(-c3ccc4c(c3)OCO4)ccc2n1 (stereo not given) | inactive
COc1ccc(C2Nc3ccccc3C(=O)N2Cc2ccco2)cc1 (stereo not given) | inactive
O=C1CCCC2=C1C(c1cccc(Oc3ccccc3)c1)N=C(Nc1nc3ccccc3o1)N2 (stereo not given) | inactive
Cc1cc(N[S+](=O)([O-])c2ccc(NC(=O)Cc3ccc4c(c3)OCCO4)cc2)no1 | inactive
N#CN1CCC(NS(=O)(=O)c2ccc(C(F)(F)F)cc2)CC1 | inactive
COc1ccc(OC)c(C2=Nn3c(nnc3-c3ccccc3O)SC2)c1 | inactive
Cc1ccc(CN(C)c2ncnc3ccc(-c4ccc5c(c4)OCO5)cc23)o1 | inactive
O=S(=O)(c1ccc2c(c1)OCCO2)N1CCN(S(=O)(=O)c2cc(F)c(Br)cc2F)CC1 | inactive
CCn1cnc2c(Nc3ccc(CC(=O)N=C(N)N)cc3)nc(C#N)nc21 | inactive
O=[S+]([O-])(Nc1ccc(-c2ccccc2)cc1)c1ccc(NCc2ccc(Cl)cc2O)cc1 | inactive
COc1ccc(C2NC(=O)c3ccccc3N2)cc1COc1c(C)cc(NC(C)=O)cc1C (stereo not given) | inactive
COc1cc(NS(=O)(=O)c2ccc(C)cc2)c2ncccc2c1 | inactive
COc1cc(O)c(C(CC(=O)N2C[C@H](C)C[C@H](C)C2)c2ccc3c(c2)OCO3)c(OC)c1 (stereo not given in full) | inactive
Cc1noc(C)c1-c1ccc2ncnc(NCc3ccc(F)cc3)c2c1 | inactive

From PubChem BioAssay (NCATS)
